# Bioassay records from PubChem BioAssay.
# JMJD2A Tudor: qHTS Assay for Inhibitors of JMJD2A-Tudor Domain; Potency, µM (doses to about 114 µM), hits mostly inhibitors; Lysine-specific demethylase 4A (Homo sapiens), O75164; AID 504339, 2011; 390,000 tested, 4.4% active; AlphaScreen JMJD2A-Tudor / H3K4me3 peptide binding; further: nearly all actives have a fitted effect of over 50% in size
# CtBP-E1A blk: qHTS Assay for Inhibitors of the CtBP/E1A Interaction; CtBP / adenovirus E1A interaction (AlphaScreen); AlphaScreen GST-E1A/His-CtBP binding, 1536-well; stronger effect = lower value; activity change, % (test concentration not listed); 340,000 tested, 0.49% active; AID 651724, 2012; in the data active means activity change below about -65%; inconclusive means mostly about -30% to -63%
#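 AlphaScreen with 125 nM GST-E1A and 125 nM His-CtBP (5X stocks) in Tris pH 8.0, 300 mM NaCl, BSA, Tween 20, TCEP. Compounds preincubated 2 h at 37 deg C, then glutathione donor/nickel acceptor beads added for 1 h at 37 deg C in dark.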
# HP1b binding inh: HTS for Inhibitors of HP1-beta Chromodomain Interactions with Methylated Histone Tails. Potency, µM (series often up to 114 µM), most hits filed as inhibitors. 390,000 tested, 0.56% active. AlphaScreen HP1-beta / biotin-H3K9me3 peptide binding. Chromobox protein homolog 1 (Homo sapiens), P83916; further: nearly all actives have a fitted effect of over 70% in size
# Target sequence (P83916 whole entry, looked up): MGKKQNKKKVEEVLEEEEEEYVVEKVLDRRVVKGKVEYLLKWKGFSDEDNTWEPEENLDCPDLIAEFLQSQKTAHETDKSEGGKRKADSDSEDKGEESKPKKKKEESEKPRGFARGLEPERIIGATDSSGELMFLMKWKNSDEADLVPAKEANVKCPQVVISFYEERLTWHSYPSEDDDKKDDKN
#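 Compound inhibition of the preformed complex between 50 nM HP1-beta and 50 nM biotinylated H3K9me3 peptide was read by AlphaScreen. Buffer was PBS pH 7.4 with 0.01% Tween-20. Incubations ran 30 min at room temperature, with 10 ug/mL donor/acceptor beads.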
# Six1-Eya2 inh: qHTS Assay for Inhibitors of the Six1/Eya2 Interaction. AID 651725, 2012. activity change, % (test concentration not listed). Homeobox protein SIX1 (Homo sapiens) + Protein phosphatase EYA2 (Homo sapiens), …. AlphaScreen GST-Six1/His-Eya2 binding, biochemical; stronger effect = lower value. 360,000 tested, 0.56% active; in the data active means activity change below about -65%; inconclusive means mostly about -30% to -63%
#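 AlphaScreen luminescence read after one hour at 37 °C in darkness. Pin-transferred compounds met GST-Six1 and His-Eya2 protein (5X stock 250 nM/500 nM) plus glutathione donor and Ni-chelate acceptor beads (5X, 50 ug/mL).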
# BAZ2B block: qHTS Assay for Inhibitors of BAZ2B; Bromodomain adjacent to zinc finger domain protein 2B (Homo sapiens), Q9UIF8; AlphaScreen BAZ2B-H3K14Ac peptide displacement; Potency, µM (highest dose often 114 µM), hits mostly inhibitors; 360,000 tested, 4.4% active; AID 504333, 2011; further: nearly all actives have a fitted effect of over 60% in size
#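 Protein-peptide AlphaScreen: BAZ2B 50 nM, b-H3K14Ac 50 nM, 1x PBS pH 7.4 + 0.01% Tween-20. Preincubation 30 min RT; cpd 30 min RT (top 110 uM); beads 20 min RT, light-protected.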
# G9a block: qHTS Assay for Inhibitors of Histone Lysine Methyltransferase G9a; Histone-lysine N-methyltransferase EHMT2 (Homo sapiens), Q96KQ7; Potency, µM (doses to about 102 µM), actives largely listed as inhibitors; 350,000 tested, 8.8% active; G9a H3K9 monomethylation, AlphaScreen, 2 h; further: nearly all actives have a fitted effect of over 75% in size
# Target sequence (Q96KQ7 913-1193 limits assumed): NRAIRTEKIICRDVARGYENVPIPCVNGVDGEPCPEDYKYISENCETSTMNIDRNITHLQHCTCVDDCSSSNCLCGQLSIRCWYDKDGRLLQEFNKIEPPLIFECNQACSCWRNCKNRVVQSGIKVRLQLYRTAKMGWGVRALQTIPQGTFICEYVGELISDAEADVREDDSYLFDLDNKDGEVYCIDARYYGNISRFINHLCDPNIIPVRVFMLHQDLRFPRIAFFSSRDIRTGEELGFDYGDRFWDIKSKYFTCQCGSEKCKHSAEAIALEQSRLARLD
#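 Enzyme 20 nM + cpd, 15 min RT; add b-H3K9 pep 500 nM / SAM 20 uM; 2 h RT; anti-H3K9me1 Ab 0.5 ug/mL + SA donor / anti-rabbit acceptor beads 20 ug/mL each, 10 min; AlphaScreen read.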
# Hits are given with their value; . = inactive; ? = inconclusive; / = no result given; [ ] = another dose, or the depositor's remark. Compounds with a hit are over-represented: about 10% of the library has one in this group of screens. Unless noted, the call rests on the fitted dose curve; in most records, active means well fitted inhibition curve with a large enough effect; inconclusive means small, poorly fitted or top-dose-only effect; inactive means no such curve, though single readings can be large or run the other way.
SMILES,JMJD2A Tudor,CtBP-E1A blk,HP1b binding inh,Six1-Eya2 inh,BAZ2B block,G9a block
O=C(NC(=S)Nc1ccccn1)c1ccc([N+](=O)[O-])cc1,.,.,.,.,.,79.4µM
COc1ccc(S(=O)(=O)N2CCOCC2)cc1C(=O)NCC(c1ccccc1)c1ccccc1,.,.,.,.,/,/
O=C(NC(=S)Nc1ccc(CN2CCOCC2)cc1)c1ccc([N+](=O)[O-])cc1Cl,.,.,.,.,?,50µM
CCCOC(=O)c1ccc(NC(=O)C2C3C=CC(O3)C2C(=O)O)cc1 (centres undefined),.,.,.,.,.,14.1µM
CCOc1ccc(NC(=O)CN(C)C(=O)c2ccc(N3CCCCCC3)c([N+](=O)[O-])c2)cc1OCC,50µM,.,.,.,?,.[2.33 µM]
Cc1ccc(NC(=O)CNC2CCCCC2)cc1Cl,.,.,.,.,.,.
COCCN1C(=O)/C(=C2/C(=O)N(CC(=O)Nc3ccccc3Cl)c3ccccc32)SC1=S,.,.,.,.,.,.
O=C(NC1CCCCCC1)c1cc2c(Cl)nc3ccccc3c2s1,.,/,.,/,.,.
COc1cccc(C(=O)NC(=S)Nc2ccc(N(C)C)cc2)c1,25µM,?,?,?,10µM,10µM
O=C(N[C@@H](Cc1ccccc1)C(=O)O)c1c(F)c(F)c(F)c(F)c1F,.,/,.,.,.,?
O=C1C(=Cc2cccn2-c2ccccc2)C(=O)c2ccccc21,.,.,.,.,?,3.5µM
CCCC(=O)Nc1cc(C(=O)NCc2ccccc2)ccc1S(=O)(=O)c1ccc(Cl)cc1,.,/,.,/,.,.
CNS(=O)(=O)c1cn(CC(=O)N2CCN(c3ccccc3F)CC2)cc1S(=O)(=O)NC,.,/,.,/,.,?
CCCn1c(SCC(=O)N2CCN(C(C)=O)CC2)nc2sc3c(c2c1=O)CCC3,.,.,.,.,.,71µM
CCOc1cc(OCC)cc(C(=O)NCc2ccco2)c1,89µM,.,.,.,?,.
S=C(N/N=C/c1ccccc1Cl)Nc1ccccc1,.,.,.,.,.,.
CC(=O)C1=C(O)C(=O)N(c2ccc(Br)cc2)C1c1ccccc1[N+](=O)[O-] (centres undefined),.,.,.,.,.,39.8µM
COc1ccc(C)cc1-n1c(-c2ccc(Cl)cc2)cc2c1CC(C)(C)CC2=O,?,/,.,/,?,?
CC1Cc2ccccc2N1C(=O)COC(=O)c1n[nH]c(=O)c2ccccc12 (centres undefined),.,.,.,.,.,.[12.7 µM]
CCOc1cc(C(=O)Nc2cc3c(cc2N2CCCC2)n(C)c(=O)c(=O)n3C)cc(OCC)c1OCC,.,/,.,/,.,10µM
O=[N+]([O-])c1cccc(/C=N/N2CCN(Cc3ccc(Cl)cc3)CC2)c1,50µM,.,?,?,20µM,/
C/C(=N/NC(=O)CNC(=O)c1ccccn1)c1cccc([N+](=O)[O-])c1,.,.,.,.,?,18µM
c1ccc(-n2cnc3ccccc32)nc1,.,.,.,.,.,/
O=C(O)c1cccnc1Cl,.,.,.,.,?,?
COC(=O)c1cc(C#N)c(SCc2ccccc2)nc1C,.,.,.,.,.,.
SMILES,JMJD2A Tudor,CtBP-E1A blk,HP1b binding inh,Six1-Eya2 inh,BAZ2B block,G9a block
COC(=O)c1cc(C(=O)OC)cc(-n2c(C)cc(C=O)c2C)c1,.,.,.,.,.,.[0.0925 µM]
Cc1ccnc2nc(C(=O)OCC(=O)N(Cc3ccccc3)C(C)(C)C)nn12,.,/,.,.,/,/
COc1ccc(CCNS(=O)(=O)c2ccc(N3CCCCS3(=O)=O)cc2)cc1,.,/,.,/,.,.
Fc1ccc(N/N=C2/CC(c3ccccc3)Oc3ccccc32)c(F)c1 (centres undefined),?,.,.,.,?,10µM
O=C(Cc1ccc(Br)cc1)Nc1ccc(S(=O)(=O)NCC2CCCO2)cc1 (centres undefined),22µM,.,.,.,.,.[12.7 µM]
COc1cccc(-c2sc3ccc(OC)cc3c2-c2ccc(OCCN3CCCC3)cc2)c1,56.2µM,.,?,.,/,/
COc1ccc(C(=O)NCC(c2cccnc2)N2CCc3ccccc3C2)cc1 (centres undefined),.,/,.,/,.,.
Cc1ccc(-c2noc(CN(C)C(=O)c3ccc(Br)o3)n2)cc1,.,.,?,.,?,50µM
CCN1CCN(Cc2c(C(=O)N/N=C(\C)c3ccc(Cl)cc3)nnn2-c2nonc2N)CC1,.,.,.,.,?,28µM
CC(C)CNC(=O)c1cccc(NC(=O)c2ccc3c(c2)C(=O)N(C)C3=O)c1,.,/,.,.,.,?
O=[S+]([O-])(c1ccc(-c2ccccc2)cc1)N1CCN([S+](=O)([O-])c2ccc3c(c2)OCCO3)CC1,.,/,/,/,/,/
O=C(O)c1cccc(N/N=C/C2=C(Cl)c3cc(Cl)ccc3SC2)c1,56µM,.,.,.,50µM,50µM
O=C(O)c1ccc2c(c1)CC(c1ccccc1)OC2=O (centres undefined),.,.,.,.,.,?
Cc1ccccc1C(=O)Nc1cccc(-c2nc3cccnc3s2)c1,100µM,/,.,/,?,.
O=C(COC(=O)c1ccc([N+](=O)[O-])cc1Cl)NCc1ccco1,.,.,.,.,.,.[12.7 µM]
Cc1ccccc1NN=Nc1nc2c([nH]1)c(=O)n(C)c(=O)n2C,?,.,?,.,.,4µM
O=C(NCCOc1ccccc1-c1ccccc1)c1ccco1,.,.,.,.,.,.
CN(C)c1ccc(CNC(=O)c2cc(S(=O)(=O)N3CCCC3)cn2C)cc1,?,.,.,.,?,/
CCOc1ccc(OCC(=O)Nc2ccc(N3CCCCC3)cc2)cc1,.,.,.,.,.,.
Cc1ccc(NC(=O)Cn2c(=O)n(CCCCC(=O)NCCc3ccccc3)c(=O)c3ccccc32)cc1,.,/,.,/,.,.
c1cc(CN2CCN(C3CCCCCC3)CC2)ccn1,20µM,/,?,.,/,1.78µM
CCC(C)NCCOCCOc1ccc(Cl)c(C)c1C (centres undefined),3.55µM,.,?,.,.,?
CCC(c1nnnn1Cc1ccccc1)N1CCN(c2ccc(OC)cc2)CC1 (centres undefined),?,/,.,.,?,13µM
O=C1CC(c2ccc3c(c2)OCO3)c2cc(O)ccc2O1 (centres undefined),/,/,/,/,/,10µM
CCOC(=O)c1c(C)oc2c1c(CN1CCN(C(=O)OCC)CC1)c(O)c1ccccc12,?,.,.,.,?,3.16µM
